Source: PubChem BioAssay AID1159580 (chemical genetic matrix, 2015)
Hit rate of the full screen: of about 5,500 compounds, about 2,000 (36%) were called active. Another 18% or so got no clear call; they are omitted. Cut-off read from the data, not from the text of the source: active = normalized growth mostly below about 0.91 (no sharp cut-off); inconclusive = no clear call, values can overlap the other calls; inactive = mostly above about 0.92. This is one part of the list.

Assay: chemical genetic growth profiling, strain panel (AID 1159580);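 note: tested at 20 µM; growth read once vehicle control cultures reached saturation at 30 °C; 1 = growth at the plate median or of vehicle wells; lower values mean less growth of the strain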
Conditions: S. cerevisiae deletion strains, growth OD

Measured: normalized growth

O=C(O)CSCc1ccccc1
inactive: locus YAL013W, strain DEP1, active compounds read low 1.01 | locus YBR229C, strain ROT2, active compounds read low 1 | locus YCL061C, strain MRC1, active compounds read low 0.991 | locus YDL101C, strain DUN1, active compounds read low 1.02 | locus YDL134C, strain PPH21, active compounds read low 0.986 | locus YDR150W, strain NUM1, active compounds read low 0.98 | locus YEL061C, strain CIN8, active compounds read low 1.01 | locus YGR078C, strain PAC10, active compounds read low 0.976 | locus YHR030C, strain SLT2, active compounds read low 1.07 | locus YHR087W, strain rtc3, active compounds read low 0.99 | locus YJR043C, strain POL32, active compounds read low 1.03 | locus YJR075W, strain HOC1, active compounds read low 0.971 | locus YLR039C, strain RIC1, active compounds read low 1.07 | locus YLR058C, strain SHM2 (second series), active compounds read low 0.993 | locus YLR085C, strain ARP6, active compounds read low 1.03 | locus YLR262C, strain YPT6, active compounds read low 1.04 | locus YML094W, strain GIM5, active compounds read low 1.03 | locus YMR219W, strain ESC1, active compounds read low 0.997 | locus YMR263W, strain SAP30, active compounds read low 1 | locus YNL128W, strain TEP1, active compounds read low 0.986 | locus YNL153C, strain GIM3, active compounds read low 0.997 | locus YNL298W, strain CLA4 (second series), active compounds read low 1.05 | locus YNL322C, strain KRE1, active compounds read low 0.991 | locus YNR030W, strain Alg12, active compounds read low 1.02 | locus YPL055C, strain LGE1, active compounds read low 0.958 | locus YPL241C, strain CIN2, active compounds read low 1 | locus YPR135W, strain CTF4, active compounds read low 0.976
